Records with an inconclusive call do not appear. Entries that show only a call come without a potency. Unmarked numbers belong to inactive results. Active and inactive are the calls of the source. Calls follow the shape of the dose curve; as a rule, active = well fitted curve in the direction sought with a large enough effect; inconclusive = small, poorly fitted or top-dose-only effect, or another doubt; inactive = no such curve, though single readings can be large; an effect the other way counts as inactive or inconclusive.
Assays:
[1] = target: Rap guanine nucleotide exchange factor 3 (Homo sapiens) (UniProt O95398); test: Confirmatory qHTS for antagonist of cAMP-regulated guanine nucleotide exchange factor 3 (EPAC1) (AID 1645880); conditions: EPAC1 Rap1B-BODIPY-GDP exchange, fluorescence; activity, negative = inhibition: at 115 µM (top of the series); also: nearly all actives have a fitted effect of over 55% in size; also: potency is read from the fitted curve at half-maximal effect
Rap guanine nucleotide exchange factor 3 (Homo sapiens), sequence (O95398 whole entry, looked up): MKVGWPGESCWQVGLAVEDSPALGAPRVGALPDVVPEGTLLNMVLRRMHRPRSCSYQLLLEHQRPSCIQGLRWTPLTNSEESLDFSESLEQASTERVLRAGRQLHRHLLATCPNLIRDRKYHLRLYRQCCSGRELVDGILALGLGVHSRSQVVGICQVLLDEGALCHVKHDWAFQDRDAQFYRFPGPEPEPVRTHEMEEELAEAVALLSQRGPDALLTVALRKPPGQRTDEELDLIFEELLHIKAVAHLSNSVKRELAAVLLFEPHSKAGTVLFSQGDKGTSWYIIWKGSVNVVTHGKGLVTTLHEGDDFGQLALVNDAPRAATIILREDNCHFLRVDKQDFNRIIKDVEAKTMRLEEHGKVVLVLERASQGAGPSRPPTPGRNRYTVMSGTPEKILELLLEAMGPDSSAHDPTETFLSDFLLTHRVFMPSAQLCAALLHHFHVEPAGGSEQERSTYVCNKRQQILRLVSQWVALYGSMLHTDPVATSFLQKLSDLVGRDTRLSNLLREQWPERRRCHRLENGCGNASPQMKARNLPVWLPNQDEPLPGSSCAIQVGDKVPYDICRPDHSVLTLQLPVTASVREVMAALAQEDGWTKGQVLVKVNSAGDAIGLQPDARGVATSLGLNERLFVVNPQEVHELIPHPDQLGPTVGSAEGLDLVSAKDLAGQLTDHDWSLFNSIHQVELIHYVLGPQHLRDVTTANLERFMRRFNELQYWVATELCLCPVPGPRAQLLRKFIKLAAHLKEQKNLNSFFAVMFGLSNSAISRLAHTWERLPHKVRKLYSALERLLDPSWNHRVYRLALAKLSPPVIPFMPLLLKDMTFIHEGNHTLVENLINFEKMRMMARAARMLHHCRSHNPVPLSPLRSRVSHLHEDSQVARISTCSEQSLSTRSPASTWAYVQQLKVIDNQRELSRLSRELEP
In short: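 Released BODIPY-GDP fluoresces less than Rap1-bound BODIPY-GDP; the signal is followed at 480/540 nm at 5-min intervals over 30 min, after 5 min at room temperature. Reactions contain 100 nM EPAC1, 250 nM RAP1B-BODIPY-GDP and 50 uM GDP; results are normalized to ATA and DMSO.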

[2] = target: Rap guanine nucleotide exchange factor 3 (Homo sapiens) (UniProt O95398); test: Confirmatory qHTS for agonist of cAMP-regulated guanine nucleotide exchange factor 3 (EPAC1) (AID 1645881); also: nearly all actives have a fitted effect of over 75% in size; also: potency is read from the fitted curve at half-maximal effect;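 as to activation: EPAC1 catalysed release of BODIPY-GDP from Rap1B seen as fluorescence loss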
[3] = target: Rap guanine nucleotide exchange factor 4 (Homo sapiens) (UniProt Q8WZA2); test: Confirmatory qHTS for antagonist of cAMP-regulated guanine nucleotide exchange factor 4 (EPAC2) (AID 1645885); also: nearly all actives have a fitted effect of over 25% in size; also: potency is read from the fitted curve at half-maximal effect
Rap guanine nucleotide exchange factor 4 (Homo sapiens), sequence (Q8WZA2 whole entry, looked up): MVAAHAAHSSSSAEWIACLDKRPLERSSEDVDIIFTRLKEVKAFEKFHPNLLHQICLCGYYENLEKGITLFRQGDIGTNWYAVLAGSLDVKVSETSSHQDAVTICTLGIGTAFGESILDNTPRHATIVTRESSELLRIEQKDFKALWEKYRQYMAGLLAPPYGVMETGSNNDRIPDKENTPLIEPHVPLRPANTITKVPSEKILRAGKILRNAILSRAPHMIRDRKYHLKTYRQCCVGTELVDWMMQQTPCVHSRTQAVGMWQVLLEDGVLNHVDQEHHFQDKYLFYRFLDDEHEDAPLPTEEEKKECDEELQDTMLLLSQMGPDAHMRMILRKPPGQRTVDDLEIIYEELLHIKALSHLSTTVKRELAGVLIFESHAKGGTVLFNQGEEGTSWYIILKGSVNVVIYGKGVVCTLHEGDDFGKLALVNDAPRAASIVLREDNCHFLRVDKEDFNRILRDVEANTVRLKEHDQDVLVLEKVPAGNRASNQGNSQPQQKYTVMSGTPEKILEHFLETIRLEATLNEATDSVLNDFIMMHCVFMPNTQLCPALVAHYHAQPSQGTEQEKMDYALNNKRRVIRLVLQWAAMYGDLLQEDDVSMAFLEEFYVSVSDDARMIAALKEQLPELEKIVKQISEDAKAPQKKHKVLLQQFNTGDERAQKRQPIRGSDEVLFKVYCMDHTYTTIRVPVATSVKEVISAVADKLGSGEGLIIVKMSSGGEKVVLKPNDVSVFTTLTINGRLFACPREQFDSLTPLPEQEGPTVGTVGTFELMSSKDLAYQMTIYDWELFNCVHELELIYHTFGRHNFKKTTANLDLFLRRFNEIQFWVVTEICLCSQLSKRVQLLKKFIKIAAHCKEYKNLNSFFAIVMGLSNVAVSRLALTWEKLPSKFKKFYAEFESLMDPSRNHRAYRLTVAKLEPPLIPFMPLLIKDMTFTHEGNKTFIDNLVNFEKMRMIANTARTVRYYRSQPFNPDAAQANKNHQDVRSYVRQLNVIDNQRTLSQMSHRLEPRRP

[4] = target: Rap guanine nucleotide exchange factor 3 (Homo sapiens) (UniProt O95398); test: Counterscreen qHTS for antagonist of cAMP-regulated guanine nucleotide exchange factor 3 (EPAC1) (AID 1645888)
In short: (§1)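 Measured: fluorescence of BODIPY-GDP bound to Rap1B, which falls as exchange proceeds. Conditions include 50 uM competing GDP, 5 and 30 min reads, and a later cAMP challenge for antagonist detection.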

[5] = target: Rap guanine nucleotide exchange factor 3 (Homo sapiens) (UniProt O95398); test: Counterscreen qHTS for agonist of cAMP-regulated guanine nucleotide exchange factor 3 (EPAC1) (AID 1645889); also: nearly all actives have a fitted effect of over 40% in size; also: potency is read from the fitted curve at half-maximal effect
In short: as §1

Compound	Potency [1]	Potency [2]	Potency [3]	Potency [4]	Potency [5]	outcome [3]	activity change, negative = inhibition [4]	activation [5]
COc1cc(NC(=O)CCNC(=O)Cn2ccc3ccccc3c2=O)cc(OC)c1OC	inactive	inactive	inactive	inactive				
O=C(O)CSCC(=O)N(Cc1ccccc1)c1nc(-c2ccccc2)c(-c2ccccc2)s1	67.5 µM (active)	inactive	67.5 µM (active)	inactive				
COc1cc2c(cc1NC(=O)C(C)Oc1ccc(Cl)cc1Cl)oc1ccccc12 (configuration not stated)	inactive	inactive	inactive	inactive				
Cc1cccc(Cn2c(-c3cccs3)nc3ccccc32)c1	inactive	inactive	inactive	inactive				
COC(=O)c1c(SC)nc2ccccc2c1OCc1ccc(Cl)cc1	inactive	inactive	inactive	inactive				
Cc1cc(C)cc(NC(=O)c2sc3nc(-c4cc5ccccc5oc4=O)[nH]c(=O)c3c2C)c1	inactive	inactive	inactive	inactive				
COc1ccc(C(NC(=O)c2cc(OC)ccc2OC)c2ccccc2)cc1 (configuration not stated)	inactive	inactive	inactive	inactive				
COc1ccc2c(c1)Cc1sc(NC(=O)c3cccc(C)c3)nc1-2	84.9 µM (active)	inactive	inactive	inactive				
CC(NC(=O)c1ccc(Br)s1)c1ccncc1 (configuration not stated)	inactive	inactive	inactive	inactive				
CCCCCCn1c(=O)[nH]c2nc3cc(N)c(C)cc3nc2c1=O	inactive	112 µM (active)	inactive	inactive				
O=C1CSC(c2ccc(Cl)cc2Cl)N1c1ccccn1 (configuration not stated)	inactive	inactive	inactive	inactive				
O=C(Nc1ccccc1OCc1ccccc1)c1ccccc1Br	inactive	inactive	1.51 µM (active)	inactive				
CC(=O)c1cccc(NC2c3ccccc3C(=O)N2Cc2ccc3c(c2)OCO3)c1 (configuration not stated)	inactive	inactive	inactive	inactive				
CCOc1cc(-c2ccc(OC(=O)c3ccc(OC)cc3)c(OC)c2)cc(=O)c2c(C)oc(C)c12	75.7 µM (active)	inactive	inactive	inactive				
Cc1ccc(C)c(NC(=O)N2CCN3CCCCC3C2)c1 (configuration not stated)	inactive	inactive	inactive	inactive				
COc1ccccc1CN(C)CC(=O)Nc1ccc(Cl)cc1F	inactive	inactive	inactive	inactive				
COc1cc(SC)ccc1C(=O)NC1CCCc2ccccc21 (configuration not stated)	inactive	inactive	30.1 µM (active)	inactive				
COC(=O)C1=C(C)N(c2ccc(OC)cc2)C(C)=C(C(=O)OC)C1c1ccccc1	inactive	inactive	inactive	inactive				
Cc1oc2cc(Br)c(O)c(Br)c2c1C(=O)c1ccccc1	inactive	inactive	inactive	inactive				
Nc1ncnc2c1nc(Sc1ccc(Cl)cc1)n2[C@@H]1O[C@@H]2COP(=O)(O)O[C@H]2[C@H]1O	0.213 µM (active)	0.355 µM (active)	0.675 µM (active)	inactive				

Compound	Potency [1]	Potency [2]	Potency [3]	Potency [4]	Potency [5]	outcome [3]	activity change, negative = inhibition [4]	activation [5]
CC(=O)c1ccccc1NC(=O)COC(=O)CSCC(=O)Nc1cc(C)on1	inactive	inactive	inactive	inactive				
COC(=O)c1c(SC)nc2ccccc2c1OCc1ccccc1Cl	inactive	inactive	inactive	inactive	inactive			
COc1ccc(NC(=O)CN(C)C(=O)c2cn(-c3ccccc3)nc2-c2cccnc2)cc1	inactive	inactive	inactive	inactive				
COc1ccc(CCNC(=O)CCCn2c(SCC(N)=O)nc3cc4c(cc3c2=O)OCO4)cc1OC	inactive	inactive		inactive		inactive [at 12.7 µM]		
O=C1COc2ccc(C(=O)COC(=O)c3ccc4ccccc4n3)cc2N1	75.7 µM (active)	inactive	inactive	inactive	inactive			
CCN(CC)CCOC(=O)c1ccc(NC(=O)c2nn(-c3ccc(C)cc3)c(=O)c3c2c2ccccc2n3C)cc1	42.6 µM (active)	inactive		inactive	inactive	inactive [at 12.7 µM]		
CC(=O)C1=CCC(c2cccc(Cl)c2)N(S(=O)(=O)c2ccc(C)cc2)C1 (configuration not stated)	inactive	inactive	inactive	inactive	inactive			
CCOc1ccccc1NC(=O)N1CCC(N2CCN(Cc3ccccc3)C(=O)C2=O)CC1	inactive	inactive		inactive	inactive	inactive [at 12.7 µM]		
CCN(CC(=O)NCc1cccs1)C(=O)c1ccc(S(=O)(=O)Nc2ccccc2)cc1	inactive	inactive	inactive	inactive	inactive			
COC(=O)NCc1c(C)nn(-c2ccccc2)c1-n1cccc1	inactive	inactive	inactive	inactive	inactive			
COc1ccc(N2CCN(CC(O)COc3ccc(C(C)C)c(C)c3)CC2)cc1 (configuration not stated)	inactive	inactive	inactive	inactive	inactive			
Nc1ccc2c(O)cc(S(=O)(=O)O)cc2c1	4.26 µM (active)	inactive	inactive	inactive	inactive			
N#CC1=C2N=C(N)c3c(sc4c3CCCCC4)N2C2=C(C(=O)CCC2)C1c1ccccc1 (configuration not stated)	inactive	inactive	inactive	inactive	inactive			
CC(=O)Nc1ccc(/C(C)=N/NC(=O)c2ccc(COc3ccccc3Cl)o2)cc1	inactive	inactive	inactive				0.248% [at 30.8 µM]	15.7% [at 30.8 µM]
CCC(=O)N1CCc2cc(CNC(=O)c3ccccc3C)ccc21	inactive	inactive	inactive	inactive	inactive			
COc1ccc(C(=O)Nc2ccc(NC(=O)c3cccs3)cc2)cc1OC	inactive	inactive	inactive	inactive	inactive			
COc1cc([N+](=O)[O-])ccc1-c1ccc(/C=C2\C(=O)ON=C2c2ccccc2)o1	19 µM (active)	inactive	inactive	inactive	inactive			
Cc1ccc([N+](=O)[O-])cc1NC(=O)CN(C1CCCCC1)S(=O)(=O)c1ccc(Cl)cc1	inactive	inactive	8.49 µM (active)	inactive	inactive			
COc1ccc2c(Cl)c(C(=O)N/N=C3\CCCC(=O)C3)sc2c1	inactive	inactive	30.1 µM (active)	inactive	39.8 µM (active)			
Cc1cccc(NC(=O)CC2C(=O)OCCN2Cc2ccccc2)c1 (configuration not stated)	inactive	inactive	inactive	inactive	inactive			

Compound	Potency [1]	Potency [2]	Potency [3]	Potency [4]	Potency [5]	outcome [3]	activity change, negative = inhibition [4]	activation [5]
COc1ccc(Cn2c(=O)cc(C)[nH]c2=S)cc1	inactive	inactive	inactive				-27% [at 30.8 µM]	-6.93% [at 30.8 µM]
O=C(C(=Cc1ccccc1)c1ccccc1)c1ccccc1	inactive	inactive	inactive	inactive	inactive			
Cc1ccc(-n2nc3c(=O)n(CCCC(=O)NCc4ccc(F)cc4)nc(C)c3c2C)cc1	inactive	inactive		inactive	inactive	inactive [at 12.7 µM]		
COc1cc(CN2C(=O)C(C)ON=C2c2ccccc2F)cc(OC)c1 (configuration not stated)	inactive	inactive	inactive	inactive	inactive			
Cc1nnc(N2CCC(C(=O)NC3CCCCC3)CC2)c2nn(-c3ccccc3)c(C)c12	inactive	inactive	inactive	inactive	inactive			
CCCc1nn2c(=O)cc(COC(=O)c3ccc(NC(=O)COc4ccccc4F)cc3)nc2s1	inactive	inactive	inactive	inactive	inactive			
COC(=O)c1cc2sccc2n1Cc1ccccc1	inactive	inactive	inactive	inactive	44.7 µM (active)			
COC(=O)c1c(NC(=O)c2ccc(S(=O)(=O)N3CCCCC3C)cc2)sc2c1CCN(C(C)C)C2 (configuration not stated)	inactive	112 µM (active)	inactive	inactive	79.4 µM (active)			
CCOc1ccc(NC2c3ccccc3C(=O)N2Cc2ccco2)cc1 (configuration not stated)	inactive	inactive	inactive	inactive	inactive			
C=CCN1C(=O)/C(=C/C=C2/N(CC)c3ccc(S(=O)(=O)N(C)C)cc3N2CC)SC1=S	inactive	inactive	inactive				-11.8% [at 30.8 µM]	14.5% [at 30.8 µM]
COc1ccc(N=Nc2nc3ccc(Br)cc3n2C)cc1	inactive	inactive	inactive	inactive	50.1 µM (active)			
CCOc1ccc(-c2cccc(NC(=O)c3ccco3)c2)nn1	inactive	inactive	84.9 µM (active)	inactive	inactive			
O=S(=O)(c1ccc(Br)c2ccccc12)N1CCCC1	inactive	inactive	inactive	inactive	inactive			
CCN(CC)CC#CCOC(c1ccccc1)c1ccccc1	inactive	inactive	37.9 µM (active)	inactive	inactive			
Cc1ccc(C)c(Oc2nnnn2-c2ccccc2)c1	inactive	inactive	inactive	inactive	inactive			
O=C(c1ccccc1Br)N(Cc1ccco1)Cc1ccco1	inactive	inactive	inactive	inactive	inactive			
CCC(C)Cn1c(COc2ccc(OC)cc2)nc2ccccc21 (configuration not stated)	inactive	inactive	inactive	inactive	inactive			
Cc1cc(C)c(S(=O)(=O)N(C)c2ccccc2)c(C)c1	inactive	inactive	23.9 µM (active)	inactive	inactive			
